Test results as given in PubChem BioAssay AID1259399 (Fisher Drug Discovery Resource Center, 2018).
Out of some 160,000 compounds screened, about 240 (0.15%) were called active. The sample holds actives, similar compounds and a random draw of the others, so the mix is not that of the screen. Rule as the data show it: active = inhibition above about 40%; inactive = the rest.

target: Cyclic GMP-AMP synthase (Mus musculus) (UniProt Q8C6L5); assay: inhibition of Mus musculus cGAS, primary biochemical chemiluminescence screen (AID 1259399); conditions: recombinant cGAS, Kinase-Glo ATP depletion luminescence; at 12.5 µM; stronger effect = higher value;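 also: 0% = negative control wells and 100% = reference inhibitor with no enzyme activity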
Sequence (Q8C6L5 whole entry, looked up): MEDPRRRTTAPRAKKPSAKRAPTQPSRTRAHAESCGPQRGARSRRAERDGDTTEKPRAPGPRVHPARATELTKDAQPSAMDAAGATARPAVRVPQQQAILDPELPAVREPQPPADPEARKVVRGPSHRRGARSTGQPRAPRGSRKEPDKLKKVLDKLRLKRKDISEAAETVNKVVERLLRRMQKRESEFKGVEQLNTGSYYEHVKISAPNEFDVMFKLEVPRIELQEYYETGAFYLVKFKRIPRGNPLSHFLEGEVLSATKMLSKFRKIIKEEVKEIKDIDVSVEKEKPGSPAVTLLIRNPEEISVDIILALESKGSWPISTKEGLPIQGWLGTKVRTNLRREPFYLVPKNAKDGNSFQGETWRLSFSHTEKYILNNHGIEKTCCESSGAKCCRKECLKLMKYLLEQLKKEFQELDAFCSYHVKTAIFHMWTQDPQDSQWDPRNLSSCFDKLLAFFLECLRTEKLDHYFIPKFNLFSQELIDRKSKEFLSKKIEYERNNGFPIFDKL

SMILES	inhibition
COc1ccc(CCNC(=O)CCc2cc3c(n2-c2ccc(OC)cc2)-c2ccccc2CC3)cc1	-9.29% (inactive)
CCc1nc2c(OCCOc3ccc(F)cc3)cccn2c1N(C)C(C)=O	-2.77% (inactive)
Cc1c[nH]c(=O)n1-c1ccc(C(=O)Nc2cc(Cl)c(N)c(Cl)c2)cc1	-14.6% (inactive)
CCCC(=O)Nc1ccc(NC(=O)c2cc(C(C)C)[nH]n2)cc1OC	-8.07% (inactive)
COc1cc(CN(C)C(=O)c2c(C)noc2-c2ccccc2Cl)cc(OC)c1OC	2.4% (inactive)
COc1ccccc1C1=NOC(CN(Cc2ccccc2Cl)C(=O)C2CCC2)C1 (stereo not given)	-4.91% (inactive)
COc1cc([N+](=O)[O-])ccc1NC(=O)C(C)Nc1ccc2nc(C)sc2c1 (stereo not given)	-7.43% (inactive)
Oc1c(Cl)cc(Cl)c2ccc(N/N=C\c3cccc(Oc4ccccc4)c3)nc12	-3.37% (inactive)
COc1ccc2[nH]c3c(c2c1)CCN(C(=O)COCc1ccccc1)C3COCc1ccccc1 (stereo not given)	-10.3% (inactive)
COc1ncccc1-c1cc2c(cn1)nc(NCc1cccc(C)c1)n2C	-6.3% (inactive)
CCN1C(=O)N(C2Cc3ccccc3C2)C(=O)C12CCN(Cc1cccc3ncccc13)CC2	-16.7% (inactive)
CSc1ccc(C(=O)N2CCCC(CO)(CCCc3ccccc3)C2)cc1 (stereo not given)	-6.85% (inactive)
Cc1nc(SCC(=O)c2ccc(Cl)cc2)c(C#N)c(C)c1C	-5.06% (inactive)
CCOC(=O)C1=C(C)N=c2s/c(=C\c3ccc(Cl)c(Cl)c3)c(=O)n2C1c1cccs1 (stereo not given)	-4.71% (inactive)
CC(C)(C)c1cc2nc(C(=O)NCCc3ccccn3)cc(-c3ccccc3F)n2n1	-5% (inactive)
COc1ccc(C)cc1S(=O)(=O)Nc1ccccc1C(=O)NCc1cccc(Cl)c1	-4.63% (inactive)
O=C(CCN1C(=O)COc2ccccc21)N1CCC2(CCCO2)CC1	-9.44% (inactive)
CCn1cc(-c2cc(NCc3ccccn3)nc3[nH]ccc23)c(C)n1	-9.58% (inactive)
CCCCn1c(SCc2nnc(C)o2)nc2sc(C)c(C)c2c1=O	-8.28% (inactive)
O=C(Cc1ccc2c(c1)CCC2)Nc1nn2cnnc2s1	-17.7% (inactive)
COc1ccc(CC(=O)NNC(=O)c2cccn(Cc3ccc(F)cc3)c2=O)cc1	-6.25% (inactive)
CN(C)CCNc1cc(C(C)(C)C)nc2c(-c3ccc(Cl)cc3)cnn12	-0.291% (inactive)

SMILES	inhibition
O=C(COc1ccc(Cl)cc1)NCC1CCN(c2nc(Cc3ccc(F)cc3)ns2)CC1	-5.03% (inactive)
Cn1c(=O)[nH]c(=O)c2c1nc(N1CCN(Cc3ccccc3F)CC1)n2Cc1ccccc1	-1.19% (inactive)
CCCS(=O)(=O)N1CCCC(C(=O)NC(C)CC)C1 (stereo not given)	-2.19% (inactive)
CCCOc1nn(CCC)cc1C(=O)Nc1nccs1	-6.36% (inactive)
C=CCN(Cc1cccnc1)C(=O)C1CCCN1C(=O)C1CCCCC1 (stereo not given)	-14.1% (inactive)
O=C(N1CC[C@@H](O)C1)C1(c2cccc(Br)c2)CC1	-0.654% (inactive)
Cc1nnc(SCC(=O)Nc2cccc(Cl)c2)c2c1cnn2-c1ccc(F)cc1	-13.2% (inactive)
COc1ccc(-c2cc(NC(=O)c3cc(F)cc(C(F)(F)F)c3)n(-c3ccc(C)cc3)n2)cc1	-4.28% (inactive)
O=C(Cc1ccccc1)N1CC(=O)N(Cc2ccco2)CC(O)C1 (stereo not given)	-3.15% (inactive)
COc1ccccc1NC(=O)c1ccc(-n2nc(-c3ccc(Cl)cc3)cc2N)cc1	-3.87% (inactive)
COc1ccc(S(=O)(=O)N(CC(=O)N2CCc3sccc3C2c2ccccc2C)C(C)C)cc1 (stereo not given)	-2.82% (inactive)
COCCN(CCOC)Cc1cc(=O)oc2cc(-c3ccccc3)c(O)cc12	2.45% (inactive)
CCn1c(=NC(=O)Cc2ccc(C)c(C)c2)sc2cc3c(cc21)OCCO3	-9.59% (inactive)
CCn1nc(C(=O)N2CCN(c3ccccc3)CC2)c2c1CCN(C(=O)c1csc(SC)n1)C2	-7.21% (inactive)
CCn1c(SCc2ccccc2OC(F)F)nnc1-c1c2c(nc3ccccc13)CCC2	-4.53% (inactive)
CC(C)(C)n1nc2c(c1NC(=O)c1ccc3c(c1)OCO3)CSC2	-7.2% (inactive)
CC(C)(C)c1ccc(C2SCC(=O)N2CCC(=O)O)cc1 (stereo not given)	-3.76% (inactive)
O=C(CCC1CCN(C23CC4CC(CC(C4)C2)C3)CC1)Nc1ccccc1Cl	-11% (inactive)
Cc1cnc(C(=O)N2CC(c3ccncc3)C2)cn1	-13.8% (inactive)
C=CCN1C(=O)C2(CC(=O)N(CCc3cccc(OC)c3)C2=O)c2cc(OC)ccc21 (stereo not given)	-2.01% (inactive)
O=C1c2ccccc2C(=O)N1CN(C(=O)C(F)(F)F)c1ccc(I)cc1	-2.77% (inactive)
Cc1ccc(C)c(CN2CCN(c3nc4c(c(=O)[nH]c(=O)n4C)n3CCC(C)C)CC2)c1	-1.17% (inactive)

SMILES	inhibition
CCc1nc2c(OCCOc3ccccc3)cccn2c1N(C)C(=O)c1ccccc1F	-3.16% (inactive)
O=C(COc1ccc(Cl)cc1)Nc1c(-c2cccc(F)c2)nc2ccccn12	-8.5% (inactive)
Cc1ccccc1-n1cc(CN(C)C(=O)c2cn(Cc3cccc4ccccc34)nn2)cn1	-7.32% (inactive)
Cc1ccc(-c2nc3cc(C)ccn3c2NC(=O)CC(C)C)cc1	-7.17% (inactive)
CCOC(=O)c1cc(-c2ccc(N3CCN(C(=O)COCc4ccccc4)CC3)cc2)n(-c2ccccc2Cl)n1	-7.07% (inactive)
CCOC(=O)c1ccccc1NC(=O)CSc1nnc(C)c2cnn(-c3ccccc3OC)c12	-1.28% (inactive)
Fc1ccc(CN2CCCn3cccc3C2c2ccoc2)cc1Cl (stereo not given)	0.16% (inactive)
COCCN1C(=O)C(c2c(C(C)C)[nH]n(-c3ccc(Cl)c(Cl)c3)c2=O)=C([n+]2ccccc2)C1=O	-8.94% (inactive)
COCCCN(CC(=O)N1CCc2sccc2C1c1ccc(C)cc1)C(=O)c1ccc(C)c([N+](=O)[O-])c1 (stereo not given)	-4.86% (inactive)
COCCCN1COc2ccc3c(=O)c(Oc4ccc(OC)cc4)coc3c2C1	-1.41% (inactive)
COC(=O)c1ccccc1NC(=O)N1CCc2ccccc2C1c1ccc(F)cc1 (stereo not given)	-8.08% (inactive)
Cc1ccccc1Cc1nc2c(c(=O)[nH]1)CN(C(=O)Cc1ccc(F)cc1)CC2	-2.79% (inactive)
NC(=O)c1cncc(-n2ccnc2-c2ccccc2)c1	-8.08% (inactive)
CCOCCCN(CC(=O)N(Cc1ccccc1)Cc1sccc1C)C(=O)c1cccc(Br)c1	1.83% (inactive)
Cc1cc(C)n(-c2ccc(N3CCN(S(=O)(=O)c4ccc(C)c(C)c4)CC3)nn2)n1	-8.08% (inactive)
O=C(c1ccccc1Br)N1CCc2nc(-c3ccccc3)nc(N3CCCCC3)c2C1	-6.08% (inactive)
Cc1ccc2nc(-c3ccc([N+](=O)[O-])cc3)nc(-c3ccccc3)c2c1	-7.39% (inactive)
CCc1cc2c(=O)c(-c3ccc4c(c3)OCO4)c(C)oc2cc1OC1OC(CO)C(O)C(O)C1O (stereo not given)	-6.86% (inactive)
O=C(N1CCC(n2cnc3ccccc32)CC1)C1(c2ccccc2)CC1	-5.7% (inactive)
CC(C)N(CC(=O)N(Cc1ccc(F)cc1)Cc1ccco1)C(=O)c1ccc(-c2ccccc2)cc1	-5.81% (inactive)
CCCCn1nnnc1CSc1nc(C)c(C)c(C)c1C#N	0.584% (inactive)
O=C(Nc1ccc(-c2ccccc2)cc1)N[C@@H](Cc1ccccc1)C(=O)N1CCC(C(=O)N2CCOCC2)CC1	1.19% (inactive)

SMILES	inhibition
Cc1ccccc1-n1c(SCCCC(=O)N2CCN(C(=O)COCc3ccccc3)C(C)C2)nnc1-c1ccco1 (stereo not given)	-5.31% (inactive)
O=c1cc(-c2ccc(F)cc2)ncn1Cc1cccc2ccccc12	5.38% (inactive)
COc1cc(C=C2N=C(C(C)(C)C)OC2=O)ccc1OC(F)F	1.97% (inactive)
C=CC[C@@H]1CC=C[C@@H](C)N1Cc1nc(-c2ccc(C)o2)oc1C	0.508% (inactive)
CC(O)CNC(c1nc(-c2ccc(Br)cc2)no1)C(C)C (stereo not given)	-3.51% (inactive)
O=C(Nc1ccc2c(c1)OCO2)c1cc2nc(-c3ccc(F)cc3)cc(C(F)(F)F)n2n1	-6.41% (inactive)
CC(=O)Nc1ccc(Nc2cc(N3CCCCC3)c3nonc3c2[N+](=O)[O-])cc1	-7.72% (inactive)
CCOC(=O)CN(C(=O)c1cc(C)oc1C)[C@H]1[C@H](OC)[C@@H]2O[C@H]1c1ccccc12	-0.832% (inactive)
Cc1cc(=O)[nH]c(SCC(N)=O)c1C#N	71.9% (active)
COc1cc([N+](=O)[O-])cc2sc(NC(=O)C(C)C)nc12	-2.21% (inactive)
Cc1nc(C2(NCc3csc(-c4ccoc4)n3)CCCC2)no1	-13.3% (inactive)
N#CC1C(=N)SC(=N)C(C#N)C1c1ccco1 (stereo not given)	36.2% (inactive)
Cc1cc(OC(=O)c2ccc(OC(C)C)cc2)c([N+](=O)[O-])c(=O)[nH]1	-0.422% (inactive)
O=C1NC2(CCN(C(=O)COc3ccccc3)CC2)Nc2ccc(Cl)c(Cl)c21	-6.89% (inactive)
COC[C@H](C)NC(=O)Cc1sc(C)nc1C	-2.6% (inactive)
CCOC(=O)C1=C(O)/C(=C\c2cc(O)cc(O)c2)SC1=Nc1cccc(C(F)(F)F)c1	-2.35% (inactive)
CCCc1nnc2sc(CCc3c(C)n[nH]c3C)nn12	-9.34% (inactive)
COc1ccc(-c2nnc3ccc(OCCNS(=O)(=O)c4cccs4)nn23)cc1	-9.21% (inactive)
CCCS(=O)(=O)N1CCN(c2ccc(C)nn2)CC1	-8.23% (inactive)
